Where “and” joins values, the source holds several entries; their conditions need not be identical. Equal values may be shown once. Results filed as inconclusive are left out. Some compounds were tested as several samples or in several runs, with calls that do not always agree. Calls of active or inactive are those of the source. Rule for the calls, unless noted: active = hit-call score of the fitted dose curve at least 0.9, where 1 is the maximum; inactive = score below 0.9.
Experiments:
[1] = BSK_BT_PBMCCytotoxicity: PBMC Cytotoxicity Assessment in the BioMAP Diversity Plus: BT Assay (AID 2284225); details: primary human B cells with PBMC;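 note: PBMC viability measured by Alamar Blue dye reduction fluorescence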
Outline: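 PBMC (75,000/well) pretreated with compound 1 h, then activated with SEB and TSST-1 (20 ng/mL each final), incubated 90 h; Alamar Blue added 6 h, fluorescence read at 546/580 nm. Fitted relative to DMSO.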

[2] = read-out: Secreted IgG (sIgG), gene 3500; assay: BSK_BT_sIgG: BioMAP Diversity Plus: BT Assay for Secreted IgG (sIgG) Biomarker Activity (AID 2284226); details: primary human B cells with PBMC
Outline: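 Read-out: ELISA for secreted IgG after 24 h of chemical exposure in a B cell plus PBMC co-culture. Values reflect upward-direction fitting against DMSO negative controls.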

[3] = BSK_BT_Bcell_Proliferation: Viability Assessment in the BioMAP Diversity Plus: BT Assay for B cell Proliferation (AID 2284227); details: primary human B cells with PBMC
Outline: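 Human B cell/PBMC co-culture; test chemical added; 72 h; TCA fix (10%), 0.1% SRB stain, A560 for total protein as a proliferation read-out; positive-direction fit vs DMSO baseline.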

[4] = read-out: Interleukin 6 (IL6), IL6 (gene 3569); assay: BSK_BT_xIL6: BioMAP Diversity Plus: BT Assay for Interleukin 6 (IL6) Biomarker Activity (AID 2284228); details: primary human B cells with PBMC
Outline: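 Readout: secreted IL-6 via Luminex xMAP multiplex, 24 h post-dosing. System: primary human B cells co-cultured with PBMC. Signal change scored relative to DMSO vehicle, positive fitting direction.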

[5] = read-out: Interleukin 17A (IL17A), IL17A (gene 3605); assay: BSK_BT_xIL17A: BioMAP Diversity Plus: BT Assay for Interleukin 17A (IL17A) Biomarker Activity (AID 2284229); details: primary human B cells with PBMC
Outline: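 Luminex xMAP readout of secreted IL-17A; human B cell + PBMC co-culture; 24 h post-dose; positive-direction fit vs DMSO negative control.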

[6] = read-out: Tumor necrosis factor (Homo sapiens) (UniProt P01375); assay: BSK_BT_xTNFa: BioMAP Diversity Plus: BT Assay for Tumor necrosis factor alpha (TNF-alpha) Biomarker Activity (AID 2284230); details: primary human B cells with PBMC
Outline: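 Read-out: Luminex xMAP quantitation of secreted TNF-alpha from a B cell/PBMC co-culture 24 h after compound addition. Signal analysed relative to DMSO vehicle, positive fitting direction.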

[7] = read-out: Vascular cell adhesion molecule 1 (VCAM1), VCAM1 (gene 7412); assay: BSK_MyoF_VCAM1: BioMAP Diversity Plus: MyoF Assay for Vascular cell adhesion molecule 1 (VCAM1) Biomarker Activity (AID 2284231); details: primary human lung fibroblasts
Outline: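 MyoF system, lung fibroblasts; 24 h post-dose; VCAM-1 by ELISA; gain-of-signal fit vs DMSO baseline.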

[8] = read-out: Collagen I, COL1A1 (gene 1277); assay: BSK_MyoF_CollagenI: BioMAP Diversity Plus: MyoF Assay for Collagen I Biomarker Activity (AID 2284238); details: primary human lung fibroblasts
Outline: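 ELISA readout of Collagen I after 24 h chemical treatment of primary human lung fibroblast cultures; gain of signal scored relative to DMSO vehicle baseline.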

[9] = read-out: Collagen III, COL3A1 (gene 1281); assay: BSK_MyoF_CollagenIII: BioMAP Diversity Plus: MyoF Assay for Collagen III Biomarker Activity (AID 2284239); details: primary human lung fibroblasts
Outline: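 Lung fibroblast culture; 24 h compound exposure; collagen III by ELISA; gain-of-signal fit vs DMSO baseline.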

[10] = CCTE_Mundy_HCI_hNP1_Casp3_7: CCTE's Caspase-Glo 3/7 Assay in human neuroprogenitor cells for Apoptosis, Mundy Lab (AID 2284240)
Outline: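 Neuroepithelial-lineage stem cells from WA09 embryonic cells were treated with chemicals after 40–44 h of culture. Twenty-four hours later, caspase-3/7 activation was detected luminescently after a 30 min room-temperature reagent step, with DMSO as baseline.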

[11] = CCTE_Mundy_HCI_hNP1_Pro_ResponderAvgInten: CCTE's Proliferation Assay in human neuroprogenitor cells, Mundy Lab (AID 2284224; active = hit-call score of the fitted dose curve at least 0.9, where 1 is the maximum;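 note: human neural progenitor cells hNP1 derived from WA09 embryonic stem cells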)
Outline: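 Human neuroprogenitors (hNP1, WA09 lineage) receive test chemical after 40 to 44 hours of attachment. A four-hour BrdU pulse begins twenty hours later, followed by fixation and high content imaging; signal is referenced to DMSO controls.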

Measured: AC50

Sequence of Tumor necrosis factor (Homo sapiens) (P01375 whole entry, looked up): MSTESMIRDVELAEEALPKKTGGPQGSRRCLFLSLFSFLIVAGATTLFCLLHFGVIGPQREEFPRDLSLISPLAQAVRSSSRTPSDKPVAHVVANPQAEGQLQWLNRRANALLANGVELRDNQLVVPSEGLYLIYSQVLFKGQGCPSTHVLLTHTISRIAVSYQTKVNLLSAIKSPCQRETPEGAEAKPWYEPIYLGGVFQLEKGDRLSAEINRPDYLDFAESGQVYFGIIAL

O=C(Cl)C(F)(F)C(F)(F)C(F)(F)C(F)(F)C(F)(F)C(F)(F)C(F)(F)C(F)(F)F
active: [7] 27.2 µM and 45.4 µM and 44.1 µM | [8] 41.3 µM and 41.8 µM and 44.2 µM | [9] 22.5 µM and 23.5 µM and 24.7 µM
inactive: [1] | [2] | [3] | [4] | [5] | [6]

FC(F)(F)C(F)(F)C(F)(F)C(F)(F)C(F)(F)C(F)(F)CC1CO1 (centres undefined)
inactive: [1] | [2] | [3] | [4] | [5] | [6] | [7] | [8] | [9] | [10]

FC(F)(F)C(F)(F)C(F)(F)C(F)(F)C(F)(F)C(F)(F)C(F)(F)Br
inactive: [1] | [2] | [3] | [4] | [5] | [6] | [7] | [8] | [9]

FC(F)(F)C(F)(F)C(F)(F)C(F)(F)C(F)(F)C(F)(F)C(F)(F)I
active: [7] 4.15 µM and 4.24 µM | [8] 4.56 µM and 3.16 µM | [9] 5.06 µM and 4.85 µM
inactive: [1] | [2] | [3] | [4] | [5] | [6]

NC(=O)C(F)(F)C(F)(F)C(F)(F)C(F)(F)F
inactive: [1] | [2] | [3] | [4] | [5] | [6] | [7] | [8] | [9]

C=CC/C=C/C/C=C/C/C=C/C
inactive: [1] | [2] | [3] | [4] | [5] | [6] | [7] | [8] | [9]

C=C(C)C(=O)OCCC(F)(F)C(F)(F)C(F)(F)C(F)(F)C(F)(C(F)(F)F)C(F)(F)F
inactive: [1] | [2] | [3] | [4] | [5] | [6] | [7] | [8] | [9]

C=C(C)C(=O)OCC(F)(F)C(F)(F)C(F)(F)C(F)(F)C(F)(F)C(F)(F)C(F)(F)F
inactive: [1] | [2] | [3] | [4] | [5] | [6] | [7] | [8] | [9]

C=CC(F)(F)C(F)(F)C(F)(F)C(F)(F)C(F)(F)C(F)(F)C(F)(F)C(F)(F)F
inactive: [1] | [2] | [3] | [4] | [5] | [6] | [7] | [8] | [9]

CCCCCCCCCCCCCCCC[N+](C)(C)Cc1ccccc1
active: [1] 5.2 µM | [2] 0.274 µM | [3] 2.44 µM | [4] 9.92 µM | [5] 2.84 µM | [6] 5.5 µM | [7] 2.1 µM | [8] 987 nM | [9] 1.73 µM

O=C(O)C(F)(F)C(F)(F)C(F)(F)F
inactive: [11] | [1] | [2] | [3] | [4] | [5] | [6] | [7] | [8] | [9] | [10]

CCCCNc1ccccc1
inactive: [1] | [2] | [3] | [4] | [5] | [6] | [7] | [8] | [9]

COC(=O)CCC(F)(F)C(F)(F)C(F)(F)C(F)(F)F
inactive: [1] | [2] | [3] | [4] | [5] | [6] | [7] | [8] | [9]

FC1CC(F)(F)C(F)(F)C1(F)F (centres undefined)
inactive: [1] | [2] | [3] | [4] | [5] | [6] | [7] | [8] | [9]

O=C(O)C(F)(F)C(F)(F)C(F)(F)C(F)(F)C(F)(F)C(F)(F)C(F)(F)C(F)(F)C(F)(F)C(F)F
active: [1] 22.9 µM | [3] 16.4 µM | [7] 21.5 µM and 23.5 µM | [8] 19 µM and 16.1 µM | [9] 18.7 µM and 16.4 µM
inactive: [1] | [2] | [3] | [4] | [6]

FC(F)(F)C(F)(F)C(F)(F)C(F)(F)C(F)(F)C(F)(F)C(F)(F)C(F)(F)CCS
inactive: [11] | [1] | [2] | [3] | [4] | [6] | [7] | [8] | [9] | [10]
active: [7] 6.22 µM

O=C(O)C(F)(F)C(F)(F)F
inactive: [1] | [2] | [3] | [4] | [5] | [6] | [7] | [8] | [9]
